# Screening data deposited in PubChem by National Center for Advancing Translational Sciences (NCATS).
# Only some compounds are listed: those with a hit (about 2.3% of all), similar ones and a draw of the others.
# Tau fluor cs: counter-screen for tau fibril formation inhibitors. tau K18 P301L Alexa594 fluorescence, heparin fibrillization. Potency, µM (titrated, usually from 57.7 µM), without a hit: at the top dose activity change, negative = decrease. 0.93% of 280,000 active. AID 1463; further: potency means the concentration at half of the fitted maximal effect; nearly all actives have a fitted effect of over 55% in size
#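 Human K18 P301L tau (15 uM unlabeled plus 0.24 uM Alexa 594-labeled, final) in 100 mM sodium acetate pH 7 was mixed with compound and 20 uM heparin and incubated 6 hr at 37 C.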
# Tau fibril FP: inhibitors of human tau fibril formation; AID 1468; 0.39% of 280,000 active; Potency, µM (highest dose often 57.7 µM), inactives show top-dose activity, negative = inhibition, usual class: inhibitors; P10636; K18 P301L tau heparin fibrillization, Alexa594 FP, 6 h; further: potency means the concentration at half of the fitted maximal effect; nearly all actives have a fitted effect of over 55% in size
# Target sequence (P10636 561-689 P618L limits assumed): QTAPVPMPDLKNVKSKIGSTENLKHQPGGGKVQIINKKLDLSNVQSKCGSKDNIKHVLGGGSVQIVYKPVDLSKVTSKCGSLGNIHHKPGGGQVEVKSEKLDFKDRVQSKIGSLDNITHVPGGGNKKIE
#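 Recombinant K18 P301L […], labeled with Alexa 594 at 0.24 uM over 15 uM unlabeled; heparin inducer 20 uM final; 37 C, 6 hr; FP endpoint.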
# FBPA coupling cs: coupling enzyme interference in Giardia aldolase counter-screen; 0.67% of 290,000 active; coupling enzyme system counterscreen, AmpLite Red fluorescence; AID 2472; activity change, negative = inhibition, % at 58.2 µM, hits read low; in the data active means activity change below about -30%
#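 Counterscreen of the coupled detection system alone, without aldolase: glyceraldehyde-3-phosphate coupling enzymes plus AmpLite Red readout. Compounds at 57.5 uM final, 10 min RT preincubation, 20 min RT reaction, fluorescence 525/598 nm.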
# USP1 inh: USP1/UAF1 (human) deubiquitinase inhibition | 0.23% of 390,000 active | recombinant USP1/UAF1, Ub-Rhodamine cleavage fluorescence | Potency, µM (series often up to 57.1 µM), inactives show top-dose activity change, negative = inhibition, actives largely listed as inhibitors | O94782 | AID 743255; further: potency means the concentration at half of the fitted maximal effect; nearly all actives have a fitted effect of over 60% in size
#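 High-throughput fluorogenic screen: 1nM USP1/UAF1 complex, Ub-Rho substrate 150nM final, 50mM HEPES pH 7.8 with 0.5mM EDTA, 0.1 mg/ml BSA, 1mM TCEP and 0.01% Tween-20.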
# Tau ThT inhib: tau fibrillization inhibition (ThT binding); P10636; recombinant tau K18 P301L (four-repeat tau fragment), heparin-induced fibrillization, ThT fluorescence; Potency, µM (titrated, usually from 57.4 µM), for the others: at the top dose activity, negative = inhibition, usual class: inhibitors; 2.1% of 270,000 active; AID 1460; further: potency means the concentration at half of the fitted maximal effect; nearly all actives have a fitted effect of over 55% in size
#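 K18 P301L tau (15 uM + 0.24 uM Alexa 594-tagged), heparin 20 uM, NaOAc pH 7, 6 h 37 C; ThT 30 uM, 1 h RT, ex 450/em 510 nm.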
# * hit, by the source's call; ? = inconclusive; . = not tested or not shown; [ ] = another dose, or the depositor's remark. Unless noted, the call rests on the fitted dose curve; in most records, active means well fitted curve in the direction sought with a large enough effect; inconclusive means small, poorly fitted or top-dose-only effect, or another doubt; inactive means no such curve, though single readings can be large; an effect the other way counts as inactive or inconclusive. On the % scale 0 is the no-effect control and ±100 the full control effect.
SMILES,Tau fluor cs,Tau fibril FP,FBPA coupling cs,USP1 inh,Tau ThT inhib
Oc1ccc2ccccc2c1N=Nc1ccccn1,?,4%,2,-8%,5µM*
C[C@@]12CCC[C@H]1C1CC[C@H]3C[C@H](O)CC[C@]3(C)C1CC2 (some centres undefined),-9%,1%,.,.,-12%
COc1cc(CN2CCNC(=O)C2CC(=O)N2CCCCO2)cc(OC)c1 (centres undefined),-16%,-2%,1,-29%,-9%
O=S(=O)(c1ccc(Br)cc1)c1nnn2c1nc(NCc1ccc3c(c1)OCO3)c1sccc12,-24%,?,.,-19%,?
CCOc1cc2c(C#N)c(N3CCNCC3)nc(N)c2c(N)n1,-22%,5%,-2,-7%,-17%
Nc1ccc2nc(-c3ccccc3)[nH]c2c1,-25%,-2%,-8,1%,?
CCn1c(/C=C2\C(=O)N(C(C)C)c3ccccc32)nc2ccccc2c1=O,-14%,6%,0,-22%,?
O=C(C[n+]1ccccc1)Nc1c(Cl)cc(Cl)cc1Cl,-39%,-62%,-23,-16%,18µM*
COc1ccccc1N1CCN(C(c2cc3ccc(C)cc3[nH]c2=O)c2nnnn2C2CCCC2)CC1 (centres undefined),-10%,0%,-34*,-14%,?
Cc1ccc(NC(=O)Nc2cn(CC(C)C)c(=O)c3ccccc23)cc1N(C)C,25µM*[quencher],?,.,?,?
NC(N)=Nc1cc2ccccc2c2ccccc12,-26%,-13%,-34*,.,?
Cc1cc(C)cc(NC(=O)CSc2nnc(CNC(=O)c3c(F)cccc3Cl)o2)c1,-23%,-14%,.,-5%,-18%
COc1cc(OC)cc(-c2nnc(Sc3ccc(C=O)cc3[N+](=O)[O-])o2)c1,?,-13%,-2,.,25µM*
CC(C)Cn1c(N)c(S(=O)(=O)c2cccs2)c2nc3ccccc3nc21,-29%,-11%,-31*,-5%,-29%
O=C(CCCSCCCC(=O)NN=Cc1ccccc1)NN=Cc1ccccc1,.,.,.,-9%,.
CCOC(=O)c1c(CSC(=N)N)n(-c2ccc(Br)cc2)c2cc(Br)c(OC(C)=O)cc12,?,?,-2,-10%,16µM*
O=C(O)c1ccc(N2C(=O)/C(=C/C=C/c3ccccc3)SC2=S)cc1,-3%,3%,-7,-13%,?
Cc1cccc(N(C)C(=O)CCS(=O)(=O)c2ccc3c(c2)oc(=O)n3C)c1,-9%,-9%,.,-13%,-13%
Cn1c(SCC(=O)N/N=C/c2cccs2)nc2ccccc21,-5%,-10%,-16,-10%,-11%
Cc1ccc(CCNC(=O)c2c[nH]c3ccc(S(=O)(=O)Nc4ccc(C)cc4C)cc3c2=O)cc1,?,4.5µM*,.,-14%,6%
Brc1ccc2c(c1)OCCOCCOc1cc(Br)ccc1OCCOCCOCCO2,-14%,-10%,-1,-25%,?
O=C(Nc1nc2ccc3ccccc3c2s1)c1ccc(N2CCCCC2)c([N+](=O)[O-])c1,-19%,3%,0,-6%,4µM*
COc1cc(C=O)c(-c2c(C=O)cc(OC)c3c2OCO3)c2c1OCO2,.,.,1,-18%,.
COc1ccc(CNC(=O)CSc2ncc3c(n2)-c2ccc(Cl)cc2N(Cc2ccc(F)cc2)S3(=O)=O)cc1OC,-23%,-17%,.,-13%,13%
O=C1c2ccccc2C(=O)c2[nH]cnc21,-4%,4%,-24,-18%,-12%
SMILES,Tau fluor cs,Tau fibril FP,FBPA coupling cs,USP1 inh,Tau ThT inhib
CC(=O)Oc1c(C)cc(O)c2ccccc12,?,?,-32*,.,25µM*
CC1(C)CC(=O)c2cc(-c3nc(-c4ccc(Cl)cc4)cs3)c(=O)n(-c3ccc(F)cc3)c2C1,-5%,-16%,.,-9%,5%
C=CCNC(=O)C1CC(=O)N(c2ccc(OCC(=O)Nc3c(C)cccc3C)cc2)C1 (centres undefined),.,.,0,-17%,.
COc1ccc2nc(SCC(=O)NC3CC3)c(C#N)cc2c1,.,.,0,?,.
O=C(/C=C/c1ccc(S(=O)(=O)N2CCOCC2)cc1)NC(=S)Nc1ccc(N2CCOCC2)cc1,?,7%,2,-4%,25µM*
O=C1N=c2ccccc2=C1c1sc(=S)n(NC(=O)c2cccc(O)c2)c1O,?,?,0,?,?
CCCSC1=N/C(=C\c2ccsc2)C(=O)S1,-11%,-8%,6,-9%,-13%
O=C(NCCO)c1ccc2nc(-c3ccco3)c(-c3ccco3)nc2c1,14µM*[quencher],?,-47*,32µM*,16µM*
CCCc1ccc(/C=C2\C(=O)c3ccccc3C(O)=C2C(=O)OCC)cc1,?,?,-37*,.,32µM*
N#C/C(=C(/O)c1cc2ccccc2o1)c1nc2ccccc2s1,?,?,0,-22%,6.3µM*
COc1cccc2c1C(=O)c1c(O)c3c(c(O)c1C2=O)C[C@@](O)(C(=O)CO)C[C@@H]3O[C@@H]1C[C@H](N)[C@H](O)[C@H](C)O1,10%,?,-15,.,13µM*
CC(=O)c1cccc(Nc2nc(-c3cccc(C)c3)nc3ccccc23)c1,2.8µM*[quencher],7.1µM*,.,-26%,-8%
COc1ccc(-c2cc(-c3ccccc3)c(C#N)c(SCC(=O)Nc3ncc(C)s3)n2)cc1,-28%,28µM*,1,-12%,-9%
Cc1ccc(CNC(=O)C(=O)Nc2c3c(nn2-c2ccc(F)cc2)CSC3)cc1,1%,-7%,.,-19%,-5%
CCOC(=O)N1CCc2c(sc(NCc3ccc(N(C)C)cc3)c2C(=O)Nc2ccc(OC)cc2)C1,?,6%,.,28µM*,?
Cc1cccc(N2C(S)=C(C#N)C(=O)NC2c2ccco2)c1 (centres undefined),-6%,-9%,11,-17%,-4%
CCCCn1c(NC(C)=O)c(C#N)c2nc3ccccc3nc21,-3%,-1%,-59*,-22%,-4%
CCNC(=O)C1Cc2cc(S(=O)(=O)N3CCCC3)ccc2N1C(C)=O (centres undefined),.,.,3,-18%,.
COc1ccc(-n2nc(C(=O)NCC(=O)N(C)Cc3ccccc3)c3ccccc3c2=O)c(OC)c1,.,.,-1,-15%,.
O=C1c2ccccc2C(=O)c2c1ncn2-c1ccccc1,-7%,6%,-36*,?,-11%
CCOc1ccc(NC(=O)Nc2ccc3nsnc3c2)cc1,13µM*[quencher],16%,-6,-4%,14µM*
CC(=O)c1cc2c(cc1NC(=O)c1c(C)nn(-c3ccc(C)cc3)c1-n1cccc1)OCO2,-1%,-4%,.,7%,4%
c1ccc(Nc2c(-c3c[nH]c4ccccc34)nc3ccccn23)cc1,13µM*[quencher],?,.,-10%,?
CCOc1ccc(C(=O)N/N=C/c2ccc(-c3ccc(S(=O)(=O)Nc4ncccn4)cc3)o2)cc1,-19%,-1%,13,-17%,?
COc1ccc(/C=C/C(=O)Nc2ccc(N3CCOCC3)cc2)cc1,?,4%,1,-7%,4µM*
CCCc1ccc(-c2c(C)sc(N)c2C#N)cc1,16µM*[quencher],?,-11,-13%,?
